Out of some 99,000 compounds screened, about 820 (0.83%) were called active.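 The calls were made as follows: active = Z-score of -3 or lower, scaled per plate to the spread of control and sample wells; inactive = z-score above -3.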 Shown is part of a subset that was picked to be rich in actives.
These molecules were tested against Protein-tyrosine kinase 2-beta (Homo sapiens) (UniProt Q14289) (assay: Pyk2 FERM oligomerization blockers – Q293 cells, FERM NanoBiT luminescence, HTS, primary screen (AID 1347419;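 also: the deposit names both 25 µM and 10 µM; negative z-score means lost luminescence so less FERM oligomerization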)). Conditions: stronger effect = lower value.
Chain of Protein-tyrosine kinase 2-beta (Homo sapiens) (Q14289 whole entry, looked up): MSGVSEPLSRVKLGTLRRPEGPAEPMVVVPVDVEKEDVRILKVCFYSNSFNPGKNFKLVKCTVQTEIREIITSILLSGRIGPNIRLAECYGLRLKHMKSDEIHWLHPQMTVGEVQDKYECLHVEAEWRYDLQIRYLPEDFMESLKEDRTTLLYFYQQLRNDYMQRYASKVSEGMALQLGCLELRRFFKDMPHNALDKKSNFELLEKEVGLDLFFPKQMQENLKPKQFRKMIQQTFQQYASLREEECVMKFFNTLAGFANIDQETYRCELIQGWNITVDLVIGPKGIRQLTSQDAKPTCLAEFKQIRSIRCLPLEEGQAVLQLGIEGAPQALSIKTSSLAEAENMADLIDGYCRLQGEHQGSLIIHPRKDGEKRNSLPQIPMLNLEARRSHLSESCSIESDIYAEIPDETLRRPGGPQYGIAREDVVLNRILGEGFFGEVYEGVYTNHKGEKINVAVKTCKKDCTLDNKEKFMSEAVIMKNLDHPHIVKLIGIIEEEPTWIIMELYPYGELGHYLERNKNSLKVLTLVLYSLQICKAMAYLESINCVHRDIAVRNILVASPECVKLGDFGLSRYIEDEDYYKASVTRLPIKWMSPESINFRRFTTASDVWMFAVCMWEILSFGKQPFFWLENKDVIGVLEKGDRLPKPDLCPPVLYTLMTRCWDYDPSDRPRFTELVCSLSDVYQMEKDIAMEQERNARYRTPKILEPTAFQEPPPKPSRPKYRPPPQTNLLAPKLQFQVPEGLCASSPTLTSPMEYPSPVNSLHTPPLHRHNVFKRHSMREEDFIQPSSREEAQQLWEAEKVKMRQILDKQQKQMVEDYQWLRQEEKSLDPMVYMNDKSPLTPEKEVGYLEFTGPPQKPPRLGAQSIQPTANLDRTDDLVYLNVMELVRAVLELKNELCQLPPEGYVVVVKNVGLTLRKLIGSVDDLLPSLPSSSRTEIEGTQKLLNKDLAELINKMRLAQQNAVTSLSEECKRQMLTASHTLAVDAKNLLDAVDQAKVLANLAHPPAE
Design: dose or concentration left out as unconfirmed
For COC(=O)c1ccccc1NC(=O)c1ccccc1NS(C)(=O)=O, the z-score was 0.05 (inactive).
In the case of Cc1cc(C)cc(C(=O)NC(=S)Nc2ccc3[nH]c(=O)[nH]c3c2)c1, the z-score is reported as 0.78 (inactive).
CCCN1C2=C(C(=O)CCC2)C(c2ccc(O)c(Br)c2)C2=C1CCCC2=O was tested, and the z-score was -3.69 (active).
In the case of COc1cccc(-c2ccc(C#N)c(SCC(=O)NCCc3ccc(Cl)cc3)n2)c1, the z-score is reported as -0.01 (inactive).
In the case of Cc1cccc(N2CCN(C(=O)c3cccc(S(=O)(=O)N4CCc5ccccc5C4)c3)CC2C)c1 (configuration not stated), the z-score is reported as 0.72 (inactive).
For O=c1c(-c2ccc3c(c2)OCCO3)c(C(F)(F)F)oc2cc(O)cc(O)c12, the z-score was -1.19 (inactive).
For NC(=O)CCC(NS(=O)(=O)c1ccc(Cl)cc1)C(=O)NCc1ccccc1Cl (configuration not stated), the z-score was -0.26 (inactive).
In the case of Cc1ccccc1-c1nnc(SCC(=O)NCc2ccc3c(c2)OCO3)n1C, the z-score is reported as 0.49 (inactive).
In the case of O=C(Nc1ccc2c(c1)OCCO2)c1ccncc1, the z-score is reported as 0.87 (inactive).
With O=C(N/N=C/c1cccc([N+](=O)[O-])c1)C1CC(=O)N(c2ccc(Br)cc2)C1 (configuration not stated) the z-score was 0.31 (inactive).
Cc1ccc(-c2csc(NC(=O)c3cccs3)n2)cc1 was tested, and the z-score was -3.32 (active).
Cc1ccccc1NC(=O)c1ccccc1NS(=O)(=O)c1cccc2cccnc12 was tested, and the z-score was -1.55 (inactive).
For Cc1nn(-c2ccccc2)c(C)c1C(=O)OCC(=O)NC(=O)NC1CCCCC1, the z-score was -3.49 (active).
CS(=O)(=O)N(Cc1ccc(Cl)cc1)c1ccc(C(=O)NCCSCc2ccco2)cc1 was tested, and the z-score was 0.47 (inactive).
With CC(=O)Cc1nsc(NC(=O)c2csc3c2CCCC3)n1 the z-score was -1.89 (inactive).
Cc1ccc(-n2c(SCC(=O)NCc3ccc4c(c3)OCO4)nnc2-c2cccnc2)c(C)c1 was tested, and the z-score was -4.03 (active).
With Cc1cc(C)c(C2C3=C(Nc4c2c(C)nn4-c2ccccn2)c2ccccc2C3=O)c(C)c1 (configuration not stated) the z-score was 1.27 (inactive).
With COC(=O)c1c(NC(=O)CN2CCN(S(=O)(=O)c3ccccc3[N+](=O)[O-])CC2)sc2c1CCC(C)C2 (configuration not stated) the z-score was 0.28 (inactive).
With CCCc1[nH]nc2c1C(c1c(C)nn(-c3ccccc3)c1Cl)C(C#N)=C(N)O2 (configuration not stated) the z-score was 0.22 (inactive).
With Cc1ccc2c(CC(=O)NCc3cccs3)coc2c1 the z-score was -0.4 (inactive).
COc1ccc(-c2nn(-c3ccccc3)cc2C(=O)Nc2nc(CC(C)=O)ns2)cc1 was tested, and the z-score was -3.37 (active).
In the case of CC(C)NC(=O)C(=O)NCCCOC(C)C, the z-score is reported as 0.05 (inactive).
With CCC(C)(C)n1nnnc1C(c1cccs1)N1CCN(Cc2ccccc2)CC1 (configuration not stated) the z-score was 0.51 (inactive).
In the case of CN(C)c1cc[n+](Cc2ccccc2)cc1, the z-score is reported as 0.16 (inactive).
CC(NC(=O)C(=O)NN=C1CCC(C(C)(C)C)CC1)c1ccccc1 (configuration not stated) was tested, and the z-score was -0.32 (inactive).
CCOc1ccc(NC(=O)c2ccccc2NS(C)(=O)=O)cc1 was tested, and the z-score was -0.27 (inactive).
In the case of N#C/C(=C\c1ccc(N2CCOCC2)o1)C(=O)N1CCOCC1, the z-score is reported as 0.12 (inactive).

From PubChem BioAssay AID1347419 (Sanford-Burnham Center for Chemical Genomics, 2020)
